# In the library only some 11% were active in any assay of this set; here they are far more common.
# IMPase Li cell = cell-permeable IMPase inhibitors with lithium potentiation; 210,000 compounds, 0.35% hits; CHO-M1 cells, IP1 TR-FRET (IP-One), carbachol + lithium; Potency, µM (highest dose often 59.4 µM), actives largely listed as inhibitors; active means well fitted curve in the direction sought with a large enough effect; inconclusive means small, poorly fitted or top-dose-only effect, or another doubt; inactive means no such curve, though single readings can be large; an effect the other way counts as inactive or inconclusive;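 further: IP1 builds up when IMPase is blocked and the TR-FRET signal falls; nearly all actives have a fitted effect of over 50% in size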
#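 Steps: plate 2000 CHO-M1 cells per well and culture 16–30 h; add compound and lithium; incubate 30 min, 37C; add d2-IP1 tracer and Eu cryptate anti-IP1 antibody in lysis buffer; read after 10 min at room temperature.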
# IMPase inh = cell-permeable inhibitors of inositol monophosphatase (IMPase). P97697. CHO-M1 cells, IP1 accumulation, HTRF TR-FRET ratio. inhibition (IP1 accumulation), % at 46.1 µM. 120,000 tested, under 10 active. AID 901; active means well fitted curve in the direction sought with a large enough effect in the signal ratio, not every such curve was filed as active; inconclusive means small, poorly fitted or top-dose-only effect, or a change in a side signal; inactive means no such curve, though single readings can be large or run the other way; the % refers to the signal ratio;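 further: cells stimulated with carbachol in lithium chloride buffer; higher means more IMPase inhibition seen as more IP1 and lower FRET ratio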
#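 The IP-One HTRF competitive assay in carbachol-stimulated CHO-M1 cells quantifies cellular IP1. Compounds spanned up to 46 uM final, and activity is expressed as AC50 from concentration-response fits of the ratio and donor data.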
# ALDH1A1 inh = ALDH1A1 (human) enzyme inhibition. P00352. Potency, µM (series often up to 75.3 µM), usual class: inhibitors. 220,000 compounds, 7.3% hits. AID 1030. Purified ALDH1A1, NADH fluorescence, propionaldehyde substrate
# PNC assembly inh = inhibitors of perinucleolar compartment assembly; 140,000 compounds, 3.1% hits; PC3M PTB-GFP, PNC prevalence imaging, 16 h; hits give low values; activity change (PNC), negative = inhibition, % at 10 µM;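 active means readout at or below -70, meaning at least 70% loss of cells showing the perinucleolar compartment, a nuclear body marking cancer cells; inconclusive means readout between -30 and a set limit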
#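 Read-out is percentage of cells bearing a perinucleolar compartment, from automated 20x imaging of fixed, Hoechst-stained PC3M PTB-GFP cells. Cells were seeded 4 h, then exposed 16 h to compound (23 nl of library stock) in duplicate plates.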
# HPGD block = inhibitors of human 15-hydroxyprostaglandin dehydrogenase (HPGD) | P15428 | purified HPGD, NADH fluorescence kinetic, PGE2 substrate | Potency, µM, actives largely listed as inhibitors | 150,000 compounds, 4.3% hits | AID 894
#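 20 nM HPGD preincubated 15 min at room temperature with compound in 50 mM Tris-HCl pH 8, 0.01% Tween 20. Started with 1 mM NAD+ and 30 uM prostaglandin E2; NADH fluorescence (360/450 nm) read 5 times over 30-s intervals, last minus first.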
# ALOX12 inhib = inhibitors of human 12-lipoxygenase (ALOX12) | 150,000 compounds, 0.12% hits | purified 12-hLO, xylenol orange hydroperoxide absorbance | Potency, µM (series often up to 57.1 µM), actives largely listed as inhibitors | P18054; active means well fitted curve in the direction sought with a large enough effect; inconclusive means small, poorly fitted or top-dose-only effect, or another doubt; inactive means no such curve, though single readings can be large; an effect the other way counts as inactive or inconclusive; further: nearly all actives have a fitted effect of over 55% in size
# Target sequence (P18054 whole entry, looked up): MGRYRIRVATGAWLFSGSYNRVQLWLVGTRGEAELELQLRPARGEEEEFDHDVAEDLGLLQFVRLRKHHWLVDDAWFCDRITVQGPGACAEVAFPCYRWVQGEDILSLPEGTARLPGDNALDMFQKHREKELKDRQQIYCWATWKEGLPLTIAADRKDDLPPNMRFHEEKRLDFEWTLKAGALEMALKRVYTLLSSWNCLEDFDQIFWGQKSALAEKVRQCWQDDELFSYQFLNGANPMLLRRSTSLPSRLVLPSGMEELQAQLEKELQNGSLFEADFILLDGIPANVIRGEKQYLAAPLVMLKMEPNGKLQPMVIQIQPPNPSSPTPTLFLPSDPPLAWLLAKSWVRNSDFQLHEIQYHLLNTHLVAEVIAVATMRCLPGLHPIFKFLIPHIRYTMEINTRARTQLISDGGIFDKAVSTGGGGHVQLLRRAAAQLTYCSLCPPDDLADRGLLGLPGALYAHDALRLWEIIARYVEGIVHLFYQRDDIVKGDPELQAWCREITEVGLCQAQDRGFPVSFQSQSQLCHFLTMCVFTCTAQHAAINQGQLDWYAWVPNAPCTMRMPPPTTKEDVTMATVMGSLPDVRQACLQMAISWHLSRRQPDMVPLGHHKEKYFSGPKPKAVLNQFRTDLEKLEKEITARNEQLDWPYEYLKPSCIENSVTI
#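 Purified human 12hLO (150 nM final) was preincubated with compounds for 15 min at room temperature in 25 mM Hepes pH 7.0, 0.01% Triton X-100, then reacted with 40 uM arachidonic acid for 30 min. Hydroperoxide was detected with ferrous iron/xylenol orange.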
# A number is an active result; – = inactive; ? = inconclusive; · = not tested or not shown; [ ] = another dose, or the depositor's remark. Unless noted, the call rests on the fitted dose curve; in most records, active means well fitted inhibition curve with a large enough effect (not every such curve was filed as active); inconclusive means small, poorly fitted or top-dose-only effect, or another doubt; inactive means no such curve, though single readings can be large or run the other way.
SMILES,IMPase Li cell,IMPase inh,ALDH1A1 inh,PNC assembly inh,HPGD block,ALOX12 inhib
Cc1c(C(=O)N(C)Cc2ccccc2)oc2ccc(S(=O)(=O)N3CCCC3)cc12,–,–,22.4µM,–,–,–
O=C1CC(c2c(Cl)cccc2Cl)c2c(ccc3ccccc23)N1 (centres undefined),·,–,·,·,·,·
CCc1ccc(C2C(C#N)=C(N)SC(N)=C2C#N)cc1,?,–,11µM,?,35µM,?
O=C(OCc1csc(-c2ccccc2)n1)c1ccccc1O,–,·,–,·,·,·
COC(=O)COc1ccc(/C=C2/SC(=O)N(CC(=O)N3CCCC3)C2=O)cc1Br,–,–,–,–,–,–
COc1cc(CN2CCCCC2)cc2cc(C(=O)O)c(=O)oc12,–,·,–[13.5 µM],·,–,–[11.4 µM]
O=C(CSc1nc(O)cc(=O)[nH]1)C1CC1,–,–,?,-123.3,17.8µM,–
CCOc1cc(C2CC(=O)Nc3cc(C)c(C)cc32)ccc1O (centres undefined),–,–,–,-139,–,–
O=C(O)c1ccc(NS(=O)(=O)c2ccc3nnn(O)c3c2)cc1,–,–,–,-107,–,–
CCc1ccc(C(=O)/C=C2\Sc3ccccc3NC2=O)cc1,–,·,?,–,–,–
Cc1cc(C)c2nc3s/c(=C/c4ccccc4)c(=O)n3c2c1,–,–,3.16µM,?,5.01µM,–
COc1ccccc1N1C(=O)CC(Sc2ncccc2C(=O)O)C1=O (centres undefined),–,–,–,-100,–,–
CCC(C)N=C1Sc2nc3ccc(C)cc3cc2CN1CCOC (centres undefined),–,·,14.1µM,·,·,·
COc1ccc(C(=O)Nc2cc(-c3nn4c(C)nnc4s3)ccc2C)cc1,–,–,–,–,?,–
COc1cccc(NC(=O)CSc2nnc(-c3ccoc3C)n2-c2ccccc2)c1,–,–,?,-86.9,–,–
Cc1ccc(Oc2c(C(F)(F)F)oc3c(CN4CCCCC4C)c(O)ccc3c2=O)cc1 (centres undefined),·,–,·,·,·,·
COc1ccc(CCNC(=O)CSc2nnnn2-c2ccccc2OC)cc1OC,–,–,0.28µM,–,–,–
COc1ccc(N2C=C3C(=O)C(C)(OC(=O)CCc4ccccc4)C(=O)C=C3C=C2c2ccc(C#N)cc2)cc1 (centres undefined),–,·,–[13.5 µM],·,–,–[11.4 µM]
C/C(CC(=O)N(C(C)C)C(C)C)=N\NC(=O)COc1ccc(Br)cc1Br,–,·,–,-109.0,–,–
Fc1ccc(-n2c(-c3ccc4ccccc4n3)n[nH]c2=S)cc1,–,·,–,·,·,·
NS(=O)(=O)c1ccc(NC(=S)NC(=O)c2ccc3c(c2)OCO3)cc1,–,·,?,·,·,·
CN1CCN(CCCNN)CC1,–,·,–[13.5 µM],·,–,–[11.4 µM]
CC1CCN(c2ccccc2NC(=S)NC(=O)c2cccs2)CC1,–,–,?,?,–,?
COc1cccc([C@@H]2Oc3ccc(Br)cc3C(=O)[C@H]2OC(=O)N[C@H]2CCCc3ccccc32)c1,–,·,?,·,–,·
COc1ccccc1CN(CC(=O)NCC1CCCO1)C(=O)CNS(=O)(=O)c1ccc(C)cc1 (centres undefined),–,–,13µM,–,–,–
SMILES,IMPase Li cell,IMPase inh,ALDH1A1 inh,PNC assembly inh,HPGD block,ALOX12 inhib
Clc1ccccc1-c1ccc2ncnc(NC3CCNCC3)c2c1,–,·,–,·,·,·
O=C(CCn1nnc2ccccc21)Nc1nnc(Cc2ccccc2)s1,–,–,?,–,32µM,–
Cc1ccc(COn2c(-c3ccc(Cl)cc3Cl)nc3ncccc32)cc1,–,–,17.8µM,–,–,–
COc1ccc2c(Cl)c(-c3nnc4n3CCCCC4)sc2c1,–,–,?,–,1µM,–
Cc1ccc2[nH]c(-c3ccccc3)cc(=O)c2c1,–,–,–,-111.0,?,–
OC[C@H]1O[C@@H](O[C@@H]2[C@@H](CO)O[C@](O)(CO)[C@H]2O)[C@H](O)[C@@H](O)[C@H]1O,–,–,–,·,–,–
NC(=O)c1nsc(C(=O)N(CC(=O)NC2CCCC2)Cc2ccc3c(c2)OCO3)c1N,–,·,–,·,·,·
Cc1cccc(CNc2nc(-c3ccc4c(c3)OCO4)nc3ccccc23)c1,–,·,?,·,·,·
O=C(CSc1nnc(C2COc3ccccc3O2)o1)Nc1ccc(F)cc1Cl (centres undefined),–,·,10µM,·,·,·
COc1ccc(C(CC(=O)NCc2ccccc2)C(C)C)cc1 (centres undefined),·,·,–,·,·,·
CCCCN=CC1=C(O)C(C(=O)OC)C(C)(C)CC1=O (centres undefined),–,–,–,-85.7,–,–
O=C(NCc1cccnc1)/C(=C\c1ccc(-c2ccc(Br)cc2)o1)S(=O)(=O)c1ccccc1,–,–,3.5µM,?,–,–
CCN1C(=O)C(O)(C2COC(C)(C)CC2=O)c2cc(Br)ccc21 (centres undefined),–,–,8.91µM,?,–,–
C=CCN1C(=O)/C(=C\c2cc(Br)c(OCc3ccccn3)c(OC)c2)SC1=S,–,·,0.28µM,·,·,·
COc1ccc(CNc2ccc(-c3ccc(OC)cc3)nn2)cc1,–,–[9.22 µM],–,-87.9,–,–
C/C(=N\NC(=O)CSc1nc2ccccc2o1)c1ccc(O)cc1,–,·,23.8µM,·,·,·
COCCNC(=O)C(c1ccc(F)cc1)N(C(=O)CCC(=O)Nc1nccs1)c1ccc(C)cc1 (centres undefined),–,·,–,·,·,·
CC1Nc2ccccc2C(=O)N1NC(=O)c1ccc(Br)cc1 (centres undefined),–,·,–,·,·,·
O=C(Nc1ccc(S(=O)(=O)Nc2nccs2)cc1)c1cccc(N2C(=O)c3ccccc3C2=O)c1,–,·,7.1µM,·,·,·
Cc1cccc(/C=N/NC(=O)NC2CCCCC2)c1,–,·,–,?,–,–
COc1ccccc1CNc1ncnc2ccc(-c3ccccc3OC)cc12,–,·,?,·,·,·
Cc1sc2nc(CSCC(=O)Nc3ccc(N4CCOCC4)cc3)[nH]c(=O)c2c1C,·,·,11µM,·,·,·
Oc1cc2ccccc2cc1-c1n[nH]c(=S)o1,–,–,?,?,?,–

# High-throughput results as filed in PubChem BioAssay.
